Molecules are shown by their SMILES. About 1,200 (55%) of roughly 2,200 compounds were called active. No cut-off is given here; in the data, nearly all actives have IC50 up to about 92 µM. The set was probably picked from earlier hits. This is one part of the list.

The nature of the experiment: counter assay for TAg ATPase ADP read-out – biochemical, ADP-Hunter, fluorescence, counter-screen (AID 2501).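 For inhibition: higher means more inhibition.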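 Note: purified T antigen ATPase.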 The settings on record: series mostly up to 100 µM. (In general: A counterscreen serves to expose hits that act by an unwanted route or on another target.)
A word on the IC50: it is the concentration that gives 50% inhibition. In the case of `CCOc1ccc(OC(=O)c2cccc(S(=O)(=O)N3CCN(C)CC3)c2)cc1`, the IC50 is 41.5 µM (active). As for `O=c1cc(-c2ccc(O)c(O)c2)oc2cc(O)c(C3OC(CO)C(O)C(O)C3O)c(O)c12` (centres undefined), the IC50 was 5.59 µM (active).

Turning to `O=C(Nc1nnc(COc2ccccc2)s1)C1CCN(S(=O)(=O)c2ccc(Cl)cc2)CC1`, the IC50 entry is “inactive”. Consider `COc1ccc(-n2c(SCC(=O)Nc3ccc(Cl)cc3)nc(O)c(Cc3ccccc3)c2=O)cc1`, for which the IC50 result was “inactive”. With `CC(=O)Oc1cc2cccc(OC(C)=O)c(=O)c2c(OC(C)=O)c1OC(C)=O`, the concentration for half-maximal inhibition (IC50) is 91.6 µM (active). As to `CCOC(=O)C1CCCN(C(=O)Cn2sc3nc(C)cc(C)c3c2=O)C1` (centres undefined), the IC50 result is “inactive”.

As for `CCn1c(SCC(=O)c2ccc(O)c(O)c2)nnc1-c1ccccc1OC`, the half-maximal inhibitory concentration (IC50) is 3.84 µM (active).

`CCOc1ccc(C(=O)CSCC(=O)O)cc1`: the IC50 result was “inactive”. On to `Cc1cc(OCC(=O)N(C)c2ccccc2)cc2c1C(=O)CC(C)(C)O2`, for which the IC50 entry is “inactive”. `Cc1ccccc1CN(C)C(=O)COC(=O)CSc1ccc([N+](=O)[O-])cc1`: the IC50 result is “inactive”.

Regarding `O=C(NCc1ccc(F)cc1)C(=O)NCC1OCCN1S(=O)(=O)c1cccs1` (centres undefined), the IC50 entry is “inactive”. Then `COCCn1nnnc1C(c1cc2cc(OC)c(OC)cc2[nH]c1=O)N1CCN(c2ccc(O)cc2)CC1` (centres undefined), with 8.81 µM (active). As to `O=[N+]([O-])c1ccc(C2(O)CN(c3ccccc3)C3=[N+]2CCS3)cc1` (centres undefined), the IC50 result was “inactive”. `Cc1cc(C)nc(NC2=NCC(=O)N2c2cc(Cl)cc(Cl)c2)n1`: the IC50 entry is “inactive”. Then `COc1ccccc1Nc1nc(C)cs1`, with “inactive”; and `CN(C)c1ccc(NC(=O)CSc2nnc(-c3cnccn3)n2C)cc1`, with 7.11 µM (active).

Take `CC1OC(OCC2OC(Oc3c(-c4ccc(O)cc4)oc4cc(O)cc(O)c4c3=O)C(O)C(O)C2O)C(O)C(O)C1O` (centres undefined): the IC50 is 30.9 µM (active). Regarding `O=c1[nH][nH]c(=S)n1C1CCCCC1`, the IC50 entry was “inactive”. For the molecule `O=S(=O)(O)c1cc(O)c2c(O)c(N=Nc3cc(Cl)ccc3O)c(S(=O)(=O)O)cc2c1`, the IC50 was 81.2 µM (active). Consider `CCCCCn1c(=O)c2ccccc2n2c(=S)[nH]nc12`, for which the IC50 is 11.7 µM (active). Then `O=C1N/C(=C\c2ccc(O)cc2)C(O)=C1C=NCc1ccccc1`, with 5.69 µM (active); and `CN(C)c1ccc(NC(N)=S)cc1`, with 3.1 µM (active); and `O=C(CN1C(=O)S/C(=C\C=C\c2ccccc2)C1=O)Nc1ccc(C(=O)O)cc1`, with “inactive”. In the case of `COc1cccc(C(c2sc3nc(C)nn3c2O)N2CCN(c3ccccc3F)CC2)c1` (centres undefined), the IC50 result is “inactive”. Regarding `CCNc1nc(NCC)nc(N/N=C/c2ccc(O)c(OC)c2)n1`, the IC50 is 5.21 µM (active). Then `COc1cc(CNc2ccc(N3CCCCC3)cc2)ccc1OCC(=O)NC(C)(C)C`, with 4.51 µM (active); and `O=C(CCSc1ccc(Cl)cc1)N1CCN(c2ccc(O)cc2)CC1`, with 7.46 µM (active); and `Oc1ccc(-c2nc3ccccn3c2NCc2ccco2)cc1`, with 3.24 µM (active).

As for `Nc1ccc(-c2nc3c(Cl)c(N)ccc3[nH]2)cc1`, the 50% inhibitory concentration (IC50) is 3.24 µM (active). For `CCOc1ccc(/C=N/NC(=O)CSc2ccccn2)cc1O`, the half-maximal inhibitory concentration (IC50) was 2.66 µM (active). On to `CC(C)Cn1c(N)c(C(=O)COC(=O)c2cc(-c3ccco3)nc3ccccc23)c(=O)n(C)c1=O`, for which the IC50 entry is “inactive”. As for `C=CCOC(=O)C1=C(C)N=c2s/c(=C3\C(=O)N(CC(=O)O)c4ccccc43)c(=O)n2C1c1ccc(OC)cc1` (centres undefined), the IC50 entry was “inactive”.

For the molecule `CCOC(=O)c1c(C)[nH]c(C(=O)OCC(=O)Nc2cc(Cl)ccc2OC)c1C`, the IC50 result was “inactive”.

With `COc1ccc(N2C(=S)NC3c4cc(Cl)ccc4OC2(C)C3C(=O)N(C)C)cc1` (centres undefined), the IC50 entry was “inactive”.

As for `Nc1nc(-c2cccs2)c(NC(=O)c2ccccc2)s1`, the IC50 is 10.4 µM (active). As to `Cn1sc(=O)c2cc(S(=O)(=O)NC3CC3)ccc21`, the IC50 entry is “inactive”. Then `O=C(CCc1nnc(C2(c3ccc(Cl)cc3)CCC2)o1)N1CCCC(O)C1` (centres undefined), with “inactive”; and `CN(C)c1ccc(C(=O)c2ccc(N(C)C)c(N)c2)cc1N`, with 4.76 µM (active); and `CN(C)c1ccc(Nc2cc(Cl)ncn2)cc1`, with 9.79 µM (active). Then `Nc1ccc2nc(-c3cccs3)[nH]c2c1`, with 3.65 µM (active); and `CCS(=O)(=O)C1=NN2C(=N)/C(=C\c3ccc(SCc4ccco4)o3)C(=O)N=C2S1`, with “inactive”.

As for `Cc1ccc(S(=O)(=O)CCSC(=N)N)cc1`, the IC50 result was “inactive”. Then `CCOc1cc(/C=N/Nc2nc(C)cc(=O)[nH]2)ccc1O`, with 2.82 µM (active); and `CCn1c2ccccc2c2nnc(SCC(=O)N(C)C3CCS(=O)(=O)C3)nc21` (centres undefined), with “inactive”; and `Cn1c(=O)oc2cc(S(=O)(=O)Nc3ccc(O)cc3)ccc21`, with 3.81 µM (active). Then `COc1cc(/C=C/C(=O)c2ccc([N+](=O)[O-])o2)ccc1O`, with 5.19 µM (active). Turning to `Oc1ccc(NCc2cccs2)cc1`, the 50% inhibitory concentration (IC50) was 4.39 µM (active).

As for `CCN(c1ccc(NC(=O)CN2C(=O)NC3(CCOc4ccccc43)C2=O)cc1)C(C)C` (centres undefined), the half-inhibitory concentration (IC50) was 11.1 µM (active). On to `O=C(O)Cc1nn(Cc2ccc(Cl)cc2)c(=O)c2ccccc12`, for which the IC50 result was “inactive”. In the case of `CC(C)(C)c1ccc(-c2nc(O)c(CC(=O)O)s2)cc1`, the IC50 entry was “inactive”.

`Cc1ccc(Nc2nc(-c3ccc(O)c(O)c3)cs2)nc1`: the IC50 is 8.68 µM (active).

As for `Cc1occc1-c1nnc(SCC(=O)Nc2ccc(F)cc2)n1Cc1ccccc1`, the IC50 entry is “inactive”. Turning to `O=C1CCCN1CCCNC(=S)Nc1ccc(Nc2ccccc2)cc1`, the IC50 was 6.41 µM (active). For the molecule `CC(=O)N1CCN(c2ccc(NCc3cccc4ccccc34)cc2)CC1`, the IC50 was 4.52 µM (active).

`O=C(CS(=O)(=O)c1ccccc1)c1cc2cc(F)ccc2oc1=O`: the IC50 result was “inactive”. As for `Cc1cc(C)c(S(=O)(=O)c2ccccc2Cl)c(Cl)n1`, the IC50 entry is “inactive”. With `Nc1cccc2nsnc12`, the half-inhibitory concentration (IC50) is 11 µM (active). Take `COc1ccc(CNc2ccc(N3CCOCC3)cc2)cc1`: the IC50 was 10.5 µM (active). Consider `CC(=O)c1ccc2c3c(cccc13)C(=O)N(c1c(C)nn(C)c1C)C2=O`, for which the IC50 result was “inactive”. Then `CCOc1cc(/C=C2\C(=O)ON=C2c2ccccc2)cc(Br)c1O`, with “inactive”. As to `O=C(COc1cccc2cccnc12)N/N=C/c1ccc(O)cc1`, the half-inhibitory concentration (IC50) was 73.5 µM (active).

Regarding `CCOC(=O)N1CCC(NC(=O)c2cnn3c2NC(c2ccco2)CC3C(F)(F)F)CC1` (centres undefined), the IC50 result was “inactive”.

With `O=S(=O)(Nc1cccc(C(F)(F)F)c1)c1cnc[nH]1`, the IC50 result is “inactive”. Regarding `CCn1c(SCc2ccc(C(=O)Nc3nccs3)cc2)nnc1-c1ccc(NC(C)=O)cc1`, the IC50 result was “inactive”. Then `O=C(O)CCC(=O)Nc1ccc(SSc2ccc(NC(=O)CCC(=O)O)cc2)cc1`, with “inactive”; and `NC1=NC(=O)/C(=C\c2ccco2)S1`, with “inactive”; and `C=C1CC(C(=O)N/N=C/c2ccc(O)cc2)C1`, with 5.39 µM (active). As for `O=c1c2ccccc2sn1-c1nccs1`, the IC50 is 14.1 µM (active). As to `COCCCNc1nnc(Cc2ccc(Cl)cc2)c(=O)[nH]1`, the IC50 result is “inactive”.

The values above are taken from PubChem BioAssay AID2501 (Southern Research Specialized Biocontainment Screening …, 2010).
